# The list is not random: actives were taken first. Their share in the collection is about 1.8%.
# PAD4 FP inh – human PAD4 inhibitors, primary screen, biochemical, fluorescence polarization, 1536-well format. Protein-arginine deiminase type-4 (Homo sapiens), Q9UM07. recombinant PAD4, RCA probe fluorescence polarization. hit rate 0.41% among 330,000. inhibition, % at 6.36 µM. AID 485272, 2010;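 active = percent inhibition above a cutoff equal to the mean of all tested compounds plus 3 SD, cut at about 15% in these data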;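 also: 0% = PAD4 with RCA probe and DMSO and 100% = probe without PAD4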
# GSTO1 inh – inhibitors of recombinant GSTO1, primary screen, counter-screen for RBBP9 inhibitor project, biochemical, fluorescence polarization; hit rate 1.1% among 300,000; activity-based probe fluorescence polarization; inhibition, % at 5.96 µM; Glutathione S-transferase omega-1 (Homo sapiens), P78417;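 active = inhibition above the campaign mean inhibition plus 3 SD, cut at about 35% in these data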;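 also: 0% = GSTO1-1 with DMSO and 100% = wells lacking GSTO1-1 enzyme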
# Target sequence (P78417 whole entry, looked up): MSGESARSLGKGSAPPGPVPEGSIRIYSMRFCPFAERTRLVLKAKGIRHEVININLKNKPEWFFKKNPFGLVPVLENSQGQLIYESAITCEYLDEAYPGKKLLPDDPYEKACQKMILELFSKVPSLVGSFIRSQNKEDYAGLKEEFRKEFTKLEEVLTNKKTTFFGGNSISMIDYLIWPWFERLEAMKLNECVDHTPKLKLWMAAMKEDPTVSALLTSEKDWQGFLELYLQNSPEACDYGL
# Fam108B inh – mouse Fam108B serine hydrolase inhibitors, primary screen, counter-screen for RBBP9 inhibitor project, biochemical, fluorescence polarization; recombinant Fam108B, FP-Rh probe fluorescence polarization; inhibition, % at 9.51 µM; hit rate 0.33% among 300,000; AID 1947, 2009;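 active = inhibition above the screen mean inhibition plus 3 SD, computed separately per campaign, cut at about 18% in these data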;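 also: inhibitors lower polarization as less probe binds the enzyme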
# LYPLA1 counter – LYPLA1 inhibitors, primary screen, counter-screen for PME1 inhibitor project, biochemical, fluorescence polarization, FP-Rh probe ABPP; recombinant LYPLA1; inhibition, % at 5.9 µM; hit rate 0.16% among 320,000;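 active = inhibition above the mean of all tested compounds plus 3 SD, set per campaign, cut at about 14% in these data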;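 also: inhibitors block serine hydrolase probe labeling of LYPLA1 so polarization falls; 0% = enzyme with DMSO and 100% = wells lacking LYPLA1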
# LYPLA2 counter – LYPLA2 inhibitors, primary screen, counter-screen for PME1 inhibitor project, biochemical, fluorescence polarization, FP-Rh probe ABPP. recombinant LYPLA2. inhibition, % at 5.9 µM. hit rate 0.38% among 320,000;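 active = inhibition above the screen-wide mean plus 3 SD, limit set per campaign, cut at about 26% in these data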;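 also: 0% = LYPLA2 with DMSO and 100% = wells lacking LYPLA2 enzyme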
# Target sequence (O95372 whole entry, looked up): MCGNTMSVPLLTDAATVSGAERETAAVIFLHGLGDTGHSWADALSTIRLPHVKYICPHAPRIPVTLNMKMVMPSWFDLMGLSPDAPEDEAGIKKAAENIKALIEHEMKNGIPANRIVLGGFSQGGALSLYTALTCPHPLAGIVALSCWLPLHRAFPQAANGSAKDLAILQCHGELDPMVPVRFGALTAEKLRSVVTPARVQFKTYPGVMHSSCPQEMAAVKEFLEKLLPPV
# PME-1 primary – PME-1 inhibitors via competitive probe labeling, primary screen, biochemical, fluorescence polarization, FP-Rh probe, HTS; recombinant PME-1; inhibition, % at 5.9 µM; hit rate 0.53% among 320,000; AID 2130, 2009;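 active = inhibition above the campaign mean of all compounds plus 3 SD, cut at about 26% in these data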;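 also: competitive labeling of PME-1 active site by serine hydrolase directed probe; 0% = PME-1 with DMSO and 100% = wells lacking PME-1 enzyme; inhibitors block probe labeling so polarization falls and inhibition rises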
# * hit, by the source's call; · = no result shown.
SMILES,PAD4 FP inh,GSTO1 inh,Fam108B inh,LYPLA1 counter,LYPLA2 counter,PME-1 primary
CCCCCCC(=O)Nc1nc(C)c(-c2csc(Nc3cc(OC)ccc3OC)n2)s1,-3,6,11,-13,-2,35*
COc1ccccc1C1=NOC(C(=O)N2CCN(C(=O)c3ccco3)CC2)C1 (stereo unspecified),-1,0,2,-2,0,0
CCN(CC)c1ccc(/C=N/NC(=O)Cc2nnc(NC(=O)Nc3ccccc3)s2)cc1,-11,-11,47*,-25,-14,37*
CCCc1nnc(SCC(=O)Nc2ccccc2Cl)n1CC1CCCO1 (stereo unspecified),-2,10,-1,-1,-4,-6
CCOc1ccc(-c2nnc(N)s2)cc1,-2,-2,-7,3,3,3
Cc1noc(C)c1C(=O)OCC(=O)Nc1cccc(S(N)(=O)=O)c1,3,4,3,3,2,5
O=C(Nc1ccc(Br)c2ccccc12)c1ccc2ccccc2c1O,0,-4,39*,-5,9,26
CC(C)S(=O)(=O)c1csc(NC(=O)Nc2cccc([N+](=O)[O-])c2)c1Cl,-2,-32,-14,-10,-7,28*
CCOC(=O)C[n+]1c(C)sc2ccc(OC)cc21,18*,5,-2,-4,2,-1
O=C(NC(C(=O)N/N=C/c1cc([N+](=O)[O-])ccc1O)c1n[nH]c(=O)c2ccccc12)c1ccccc1 (stereo unspecified),3,-75,7,-4,-2,49*
O=C(CSc1nc2nn(-c3ccccc3)c(=O)c-2c2n1CCCCC2)c1ccc(O)c(O)c1,-2,·,·,-13,9,4
Cc1cc(C(=O)CSc2nc(N)cc(=O)[nH]2)c(C)n1CCc1ccc(F)cc1,32*,-1,-5,-8,-6,0
CN(C)c1cc(-c2ccc(Br)cc2)oc(=O)c1Cl,-3,-7,-7,-4,3,0
CC(Cc1ccc(O)c(O)c1)C(C)Cc1ccc(O)c(O)c1 (stereo unspecified),-4,52*,5,-8,-12,-13
O=C1CCCN1CCC1CCN(C2CC(=O)N(Cc3ccc(N4CCCC4=O)cc3)C2=O)CC1 (stereo unspecified),-5,-3,3,-1,-1,2
CC(=O)c1coc2c1cc(O)c1ccccc12,-15,14,2,-4,-2,0
CCOc1ccc(NS(=O)(=O)c2ccc3[nH]cc(C(=O)N(CC)CC)c(=O)c3c2)cc1,0,36*,0,2,3,-4
O=C(Nc1ccc(S(=O)(=O)Nc2nccs2)cc1)c1cccc(F)c1,-6,-4,2,-6,-8,-3
Cc1cc(C)nc(SCNC(=O)c2ccc(F)cc2)n1,1,36*,6,4,-4,7
Oc1ccc(/C=N/N(c2ccccc2)c2ccccc2)cc1O,0,8,-2,-4,-5,-5
Cc1nn(-c2ccccc2)c(Cl)c1CN(C(=O)CCl)c1cccc2ccccc12,8,89*,-5,2,-1,-3
COc1ccc(-c2nc(C#N)c(NCCc3ccccc3)o2)cc1OC,-2,-7,11,7,9,9
Cc1onc(-c2ccccc2)c1C(=O)N1CCN(S(=O)(=O)c2ccc(OC(F)(F)F)cc2)CC1,-4,-2,-4,-1,1,5
COc1ccc(S(=O)(=O)N2CCC(C(=O)N3CCN(C)CC3)CC2)cc1OC,-6,-1,5,-3,-1,-3
CC(=O)C(C(C)=O)C1(O)C(=O)c2ccccc2C1=O,-12,75*,11,2,5,5
SMILES,PAD4 FP inh,GSTO1 inh,Fam108B inh,LYPLA1 counter,LYPLA2 counter,PME-1 primary
COc1ccc(S(=O)(=O)N2CCCCCC2)cc1NC(=O)CN(C)Cc1ccc2c(c1)OCO2,-2,·,·,-2,-4,22
CCOC(=O)C(CC)n1cnc2c(nnn2-c2cccc(OC)c2)c1=O (stereo unspecified),4,6,1,0,15,2
CCC(CC)NC(=O)COC(=O)c1cccc(C)c1O,-2,-3,2,2,5,-2
Cc1cc([N+](=O)[O-])cc2c1NC(=O)C2(O)N1CCCC(C)C1 (stereo unspecified),0,37*,-4,0,3,15
O=C(CCl)N=c1sccn1Cc1ccccc1Cl,-40,102*,-1,2,8,1
CC1=NN(c2ccccc2)C(=O)C1N=Nc1cccc(O)c1 (stereo unspecified),-6,-1,8,0,7,28*
Cc1ccc(NC(=S)NNc2ccc(C(=O)O)cc2[N+](=O)[O-])cc1C,1,36*,5,1,12,13
CCN=c1scc(C)n1/N=C/c1ccc(O)c(O)c1O,3,69*,5,-4,-9,-4
CC(C)CN(C(=O)CCC(=O)OCC(=O)N(C)c1ccccc1)c1c(N)n(CC(C)C)c(=O)[nH]c1=O,-2,-2,4,2,3,2
Cc1cc(C)c2c(N)c(-c3nc4ccccc4[nH]3)sc2n1,2,4,8,-2,-5,29*
COc1cc(OC)cc(C(=O)Nc2ccc(N3CCN(C(=O)c4cccs4)CC3)cc2)c1,-9,-4,5,1,1,-4
COC(=O)c1cc(S(=O)(=O)NCCc2ccc(SC)cc2)c[nH]1,4,21,-2,0,8,3
O=C(O)c1ccccc1NS(=O)(=O)c1cccc(C(F)(F)F)c1,-3,-8,3,2,5,-3
COc1ccc(-c2[nH]c(-c3ccc(SC)cc3)nc2SCC(=O)Nc2nccs2)cc1,-3,-23,36*,-11,6,70*
Cc1ccc(C(C)NC(=O)Cc2cccs2)cc1C (stereo unspecified),10,11,6,-2,1,1
CC1(C)CC(=O)C2=C(C1)N(CCN1CCOCC1)C1=C(C(=O)CC(C)(C)C1)C2c1cccc(F)c1,3,4,-1,2,-2,28*
COc1ccc(/C=c2\s/c(=C/C(=O)c3ccc(C)cc3)[nH]c2=O)c(OC)c1,-10,28,-3,-13,-28,27*
O=C(CCl)NC(=O)NC12CC3CC(CC(C3)C1)C2,1,89*,-1,-2,8,8
CCn1cc(C(=O)NCCCN2CCCC(C)C2)c(=O)c2cc(S(=O)(=O)N(C)C3CCCCC3)ccc21 (stereo unspecified),-2,-2,-7,-2,-4,52*
CCN(CC)c1ccc(/C=C2/C(=O)N(c3ccc([N+](=O)[O-])cc3)N=C2N2CCOCC2)cc1,-1,5,4,1,0,1

# Screening results as filed in PubChem BioAssay.
